Reference: PMC7862700, “An all-to-all approach to the identification of sequence-specific readers for epigenetic DNA modifications on cytosine”

Key:
Assay in all cases: DAPPL (digital affinity profiling via proximity ligation, sequencing); 10 mM Tris-HCl pH 7.5, 50 mM NaCl, 1 mM DTT, 4% glycerol, room temperature, 30 min; GST-TFs on glutathione beads, 16-mer random dsDNA library, 0.1% formaldehyde crosslink after washing; high values mean tight binding
FLI1 = target: T1, FLI1 (Homo sapiens, UniProt Q01543 1-452); conditions: protein: recombinant; tags: N-terminal GST; dsDNA, one strand shown
T1 sequence: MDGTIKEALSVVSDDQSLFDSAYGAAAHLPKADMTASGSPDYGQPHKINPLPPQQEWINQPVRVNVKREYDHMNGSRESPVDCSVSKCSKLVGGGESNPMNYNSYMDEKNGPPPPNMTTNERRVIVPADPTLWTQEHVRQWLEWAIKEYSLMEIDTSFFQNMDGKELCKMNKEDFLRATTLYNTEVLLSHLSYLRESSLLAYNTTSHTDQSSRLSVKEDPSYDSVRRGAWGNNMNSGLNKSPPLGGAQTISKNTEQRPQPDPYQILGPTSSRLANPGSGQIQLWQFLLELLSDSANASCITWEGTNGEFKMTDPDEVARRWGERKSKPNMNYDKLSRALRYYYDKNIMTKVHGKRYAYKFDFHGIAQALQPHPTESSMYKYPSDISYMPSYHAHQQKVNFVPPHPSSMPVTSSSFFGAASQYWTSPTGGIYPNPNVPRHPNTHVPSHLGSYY
How it was run: (§1)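 A tag-only sample was pooled with DNA-barcoded human transcription factors that had been expressed in yeast as GST fusions and captured on glutathione beads. The pools were incubated for 30 min at room temperature with 200 nmole of a random double-stranded 16-mer DNA library in Tris/NaCl/DTT/glycerol buffer, then washed, crosslinked with 0.1% formaldehyde, proximity-ligated (BsaI/T4 ligase, 1 h, 37 °C), PCR-amplified and sequenced on an Illumina NextSeq500. Binding signal is each hexamer's read frequency for a factor divided by its frequency for the tag-only sample.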

ELK1 = target: T2, ELK1 (Homo sapiens, UniProt P19419 1-428); conditions: protein: recombinant; tags: N-terminal GST; dsDNA, one strand shown
T2 sequence: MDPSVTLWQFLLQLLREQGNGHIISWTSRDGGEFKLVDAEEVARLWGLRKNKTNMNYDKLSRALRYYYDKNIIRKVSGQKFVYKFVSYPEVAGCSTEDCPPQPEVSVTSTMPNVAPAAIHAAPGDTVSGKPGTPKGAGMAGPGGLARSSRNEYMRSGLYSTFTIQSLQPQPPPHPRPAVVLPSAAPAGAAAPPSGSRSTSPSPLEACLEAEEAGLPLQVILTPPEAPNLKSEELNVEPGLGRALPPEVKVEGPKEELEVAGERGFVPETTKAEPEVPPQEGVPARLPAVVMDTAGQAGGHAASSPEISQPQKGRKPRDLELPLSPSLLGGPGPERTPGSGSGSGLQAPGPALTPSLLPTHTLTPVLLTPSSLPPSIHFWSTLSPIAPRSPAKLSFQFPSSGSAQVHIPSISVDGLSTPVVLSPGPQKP
How it was run: as §1

GABPA = target: T3, GABPA (Homo sapiens, UniProt Q06546 1-454); conditions: protein: recombinant; tags: N-terminal GST; dsDNA, one strand shown
T3 sequence: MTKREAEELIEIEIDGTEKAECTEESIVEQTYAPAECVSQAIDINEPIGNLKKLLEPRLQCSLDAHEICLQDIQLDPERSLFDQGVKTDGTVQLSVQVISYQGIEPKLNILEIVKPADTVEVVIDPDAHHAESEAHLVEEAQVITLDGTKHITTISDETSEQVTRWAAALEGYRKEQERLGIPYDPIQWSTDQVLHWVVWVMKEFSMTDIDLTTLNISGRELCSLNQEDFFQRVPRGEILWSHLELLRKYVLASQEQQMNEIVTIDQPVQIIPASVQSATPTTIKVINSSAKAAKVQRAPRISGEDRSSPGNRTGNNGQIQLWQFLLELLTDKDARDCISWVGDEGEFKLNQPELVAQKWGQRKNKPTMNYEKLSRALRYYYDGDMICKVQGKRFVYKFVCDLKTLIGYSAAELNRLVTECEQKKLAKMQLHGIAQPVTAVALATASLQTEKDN
How it was run: as §1

ERG = target: T4, ERG (Homo sapiens, UniProt P11308 1-479); conditions: protein: recombinant; tags: N-terminal GST; dsDNA, one strand shown
T4 sequence: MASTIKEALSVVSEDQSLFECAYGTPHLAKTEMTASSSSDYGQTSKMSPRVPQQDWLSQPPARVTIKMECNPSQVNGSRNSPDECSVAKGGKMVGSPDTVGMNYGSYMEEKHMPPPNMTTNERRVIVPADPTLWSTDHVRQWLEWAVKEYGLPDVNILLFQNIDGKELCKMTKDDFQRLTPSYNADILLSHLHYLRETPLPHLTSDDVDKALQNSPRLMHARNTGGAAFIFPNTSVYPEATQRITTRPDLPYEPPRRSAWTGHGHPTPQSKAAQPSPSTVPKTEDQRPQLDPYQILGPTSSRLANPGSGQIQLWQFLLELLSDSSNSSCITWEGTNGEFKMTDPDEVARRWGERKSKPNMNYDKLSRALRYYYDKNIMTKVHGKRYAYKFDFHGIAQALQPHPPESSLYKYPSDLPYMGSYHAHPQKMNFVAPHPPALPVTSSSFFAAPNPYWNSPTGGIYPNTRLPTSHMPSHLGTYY
How it was run: as §1

ELF1 = ELF1 (Homo sapiens, UniProt P32519 1-619); conditions: protein: recombinant; tags: N-terminal GST; dsDNA, one strand shown
Sequence of ELF1 (P32519 whole entry): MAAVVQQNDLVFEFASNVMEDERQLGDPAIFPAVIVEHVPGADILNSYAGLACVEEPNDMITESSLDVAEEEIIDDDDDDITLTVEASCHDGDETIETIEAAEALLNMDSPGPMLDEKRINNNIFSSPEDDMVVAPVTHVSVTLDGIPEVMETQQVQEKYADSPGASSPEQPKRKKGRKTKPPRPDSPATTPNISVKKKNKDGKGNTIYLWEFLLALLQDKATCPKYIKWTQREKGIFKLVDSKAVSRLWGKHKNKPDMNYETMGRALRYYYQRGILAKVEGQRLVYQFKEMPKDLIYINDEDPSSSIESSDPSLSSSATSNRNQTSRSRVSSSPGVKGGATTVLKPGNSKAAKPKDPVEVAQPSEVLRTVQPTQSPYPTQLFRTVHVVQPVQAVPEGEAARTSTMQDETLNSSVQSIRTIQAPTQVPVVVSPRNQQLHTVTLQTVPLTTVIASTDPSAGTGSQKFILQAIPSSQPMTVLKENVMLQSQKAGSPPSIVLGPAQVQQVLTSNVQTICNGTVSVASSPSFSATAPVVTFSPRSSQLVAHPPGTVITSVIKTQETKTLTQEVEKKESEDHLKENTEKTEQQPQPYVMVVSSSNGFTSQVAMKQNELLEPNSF
How it was run: as §1

EHF = target: T5, EHF (Homo sapiens, UniProt Q9NZC4 1-300); conditions: protein: recombinant; tags: N-terminal GST; dsDNA, one strand shown
T5 sequence: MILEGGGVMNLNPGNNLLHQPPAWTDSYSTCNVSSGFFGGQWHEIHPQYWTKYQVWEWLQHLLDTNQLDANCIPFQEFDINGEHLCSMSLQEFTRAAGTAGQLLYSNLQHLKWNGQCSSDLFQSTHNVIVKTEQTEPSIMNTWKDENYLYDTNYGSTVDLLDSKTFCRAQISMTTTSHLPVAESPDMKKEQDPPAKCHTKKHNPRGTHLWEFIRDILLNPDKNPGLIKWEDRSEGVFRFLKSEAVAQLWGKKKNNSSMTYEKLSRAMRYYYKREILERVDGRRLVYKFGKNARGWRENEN
How it was run: as §1

SPI1 = SPI1 (Homo sapiens, UniProt P17947 1-270); conditions: protein: recombinant; tags: N-terminal GST; dsDNA, one strand shown
How it was run: as §1

SPIB = SPIB (Homo sapiens, UniProt Q01892 1-262); conditions: protein: recombinant; tags: N-terminal GST; dsDNA, one strand shown
Sequence of SPIB (Q01892 whole entry): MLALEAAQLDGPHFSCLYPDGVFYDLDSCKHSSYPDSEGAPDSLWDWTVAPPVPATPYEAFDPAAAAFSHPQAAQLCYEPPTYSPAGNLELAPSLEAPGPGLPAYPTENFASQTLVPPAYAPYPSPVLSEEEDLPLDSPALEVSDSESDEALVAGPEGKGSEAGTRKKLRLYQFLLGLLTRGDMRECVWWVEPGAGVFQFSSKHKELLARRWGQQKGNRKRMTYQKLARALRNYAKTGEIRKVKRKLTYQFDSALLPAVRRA
How it was run: as §1

ELK3 = target: T6, ELK3 (Homo sapiens, UniProt P41970 1-407); conditions: protein: recombinant; tags: N-terminal GST; dsDNA, one strand shown
T6 sequence: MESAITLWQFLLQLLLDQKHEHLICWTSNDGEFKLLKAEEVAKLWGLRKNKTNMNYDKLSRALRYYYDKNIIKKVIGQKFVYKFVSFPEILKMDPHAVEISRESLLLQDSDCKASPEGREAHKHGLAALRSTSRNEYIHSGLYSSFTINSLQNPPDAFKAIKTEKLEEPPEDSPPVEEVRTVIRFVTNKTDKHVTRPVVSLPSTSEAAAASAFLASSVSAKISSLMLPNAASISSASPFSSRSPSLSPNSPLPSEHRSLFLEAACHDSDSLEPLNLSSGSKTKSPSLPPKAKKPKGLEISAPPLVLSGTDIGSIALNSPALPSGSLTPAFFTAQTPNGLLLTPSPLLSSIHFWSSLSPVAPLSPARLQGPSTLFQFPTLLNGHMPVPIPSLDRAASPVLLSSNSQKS
How it was run: as §1

FEV = target: T7, FEV (Homo sapiens, UniProt Q99581 1-238); conditions: protein: recombinant; tags: N-terminal GST; dsDNA, one strand shown
T7 sequence: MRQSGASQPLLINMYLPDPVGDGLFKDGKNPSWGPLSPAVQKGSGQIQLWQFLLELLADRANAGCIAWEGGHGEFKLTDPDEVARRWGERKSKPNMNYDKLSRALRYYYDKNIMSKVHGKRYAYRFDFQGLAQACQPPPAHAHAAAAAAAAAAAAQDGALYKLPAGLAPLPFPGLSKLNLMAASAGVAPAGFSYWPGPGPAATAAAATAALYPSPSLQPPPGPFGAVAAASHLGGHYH
How it was run: as §1

ETV5 = ETV5 (Homo sapiens, UniProt P41161 1-510); conditions: protein: recombinant; tags: N-terminal GST; dsDNA, one strand shown
Sequence of ETV5 (P41161 whole entry): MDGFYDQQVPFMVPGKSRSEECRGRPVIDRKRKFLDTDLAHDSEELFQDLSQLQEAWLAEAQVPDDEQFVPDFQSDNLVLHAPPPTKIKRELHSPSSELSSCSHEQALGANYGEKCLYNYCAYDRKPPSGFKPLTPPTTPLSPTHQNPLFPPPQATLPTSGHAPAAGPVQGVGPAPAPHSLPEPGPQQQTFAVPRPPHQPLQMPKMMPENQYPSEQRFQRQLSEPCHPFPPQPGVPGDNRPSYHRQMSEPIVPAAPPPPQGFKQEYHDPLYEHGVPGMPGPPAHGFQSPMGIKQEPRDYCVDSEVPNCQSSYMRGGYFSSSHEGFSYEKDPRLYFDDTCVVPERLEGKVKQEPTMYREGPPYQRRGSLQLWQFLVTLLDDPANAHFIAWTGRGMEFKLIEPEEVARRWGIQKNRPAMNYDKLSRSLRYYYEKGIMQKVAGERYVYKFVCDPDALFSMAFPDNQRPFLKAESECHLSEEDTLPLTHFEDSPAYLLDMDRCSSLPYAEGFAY
How it was run: as §1

HSF1 = HSF1 (Homo sapiens, UniProt Q00613 1-529); conditions: protein: recombinant; tags: N-terminal GST; chain copies: 3; dsDNA, one strand shown
Sequence of HSF1 (Q00613 whole entry): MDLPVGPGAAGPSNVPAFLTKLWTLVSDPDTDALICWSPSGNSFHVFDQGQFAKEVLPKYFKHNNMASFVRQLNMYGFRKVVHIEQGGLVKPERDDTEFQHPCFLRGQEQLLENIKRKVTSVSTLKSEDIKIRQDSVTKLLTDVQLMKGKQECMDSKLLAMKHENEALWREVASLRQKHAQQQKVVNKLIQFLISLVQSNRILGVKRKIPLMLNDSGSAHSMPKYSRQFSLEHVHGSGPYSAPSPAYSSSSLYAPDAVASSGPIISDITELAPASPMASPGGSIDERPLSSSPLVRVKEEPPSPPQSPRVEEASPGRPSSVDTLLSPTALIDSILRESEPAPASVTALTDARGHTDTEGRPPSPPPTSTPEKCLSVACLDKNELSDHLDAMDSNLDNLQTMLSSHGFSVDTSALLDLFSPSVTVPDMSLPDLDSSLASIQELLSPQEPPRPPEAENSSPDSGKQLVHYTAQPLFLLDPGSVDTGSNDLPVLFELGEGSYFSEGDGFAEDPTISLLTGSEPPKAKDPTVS
How it was run: as §1

SPIC = target: T8, SPIC (Homo sapiens, UniProt Q8N5J4 1-248); conditions: protein: recombinant; tags: N-terminal GST; dsDNA, one strand shown
T8 sequence: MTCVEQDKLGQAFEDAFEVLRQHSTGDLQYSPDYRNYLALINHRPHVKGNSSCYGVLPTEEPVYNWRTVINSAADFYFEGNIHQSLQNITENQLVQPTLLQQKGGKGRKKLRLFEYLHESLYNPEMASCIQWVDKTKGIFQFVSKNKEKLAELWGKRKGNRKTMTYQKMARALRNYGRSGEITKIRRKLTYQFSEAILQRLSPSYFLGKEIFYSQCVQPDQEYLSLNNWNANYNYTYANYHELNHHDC
How it was run: as §1

ELF4 = ELF4 (Homo sapiens, UniProt Q99607 1-663); conditions: protein: recombinant; tags: N-terminal GST; dsDNA, one strand shown
Sequence of ELF4 (Q99607 whole entry): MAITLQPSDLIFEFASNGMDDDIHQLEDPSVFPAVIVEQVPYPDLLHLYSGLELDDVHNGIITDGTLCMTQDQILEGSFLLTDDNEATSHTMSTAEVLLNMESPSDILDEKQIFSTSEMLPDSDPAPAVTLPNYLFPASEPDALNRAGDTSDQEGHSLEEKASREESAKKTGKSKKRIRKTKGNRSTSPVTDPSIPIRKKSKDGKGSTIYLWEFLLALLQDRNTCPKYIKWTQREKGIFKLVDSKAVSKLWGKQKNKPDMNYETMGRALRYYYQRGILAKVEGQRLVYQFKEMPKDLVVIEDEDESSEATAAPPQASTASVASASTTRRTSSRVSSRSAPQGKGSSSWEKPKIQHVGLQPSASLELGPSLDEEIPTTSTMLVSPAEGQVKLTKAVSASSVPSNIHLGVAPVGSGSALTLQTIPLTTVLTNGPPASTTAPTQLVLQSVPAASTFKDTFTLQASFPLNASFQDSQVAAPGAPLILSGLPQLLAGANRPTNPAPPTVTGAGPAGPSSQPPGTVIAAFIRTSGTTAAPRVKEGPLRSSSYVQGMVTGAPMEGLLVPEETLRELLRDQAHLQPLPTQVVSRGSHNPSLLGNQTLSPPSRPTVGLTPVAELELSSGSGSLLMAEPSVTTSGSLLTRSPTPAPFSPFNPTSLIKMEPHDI
How it was run: as §1

ELK4 = target: T9, ELK4 (Homo sapiens, UniProt P28324-2 1-405); conditions: protein: recombinant; tags: N-terminal GST; dsDNA, one strand shown
T9 sequence: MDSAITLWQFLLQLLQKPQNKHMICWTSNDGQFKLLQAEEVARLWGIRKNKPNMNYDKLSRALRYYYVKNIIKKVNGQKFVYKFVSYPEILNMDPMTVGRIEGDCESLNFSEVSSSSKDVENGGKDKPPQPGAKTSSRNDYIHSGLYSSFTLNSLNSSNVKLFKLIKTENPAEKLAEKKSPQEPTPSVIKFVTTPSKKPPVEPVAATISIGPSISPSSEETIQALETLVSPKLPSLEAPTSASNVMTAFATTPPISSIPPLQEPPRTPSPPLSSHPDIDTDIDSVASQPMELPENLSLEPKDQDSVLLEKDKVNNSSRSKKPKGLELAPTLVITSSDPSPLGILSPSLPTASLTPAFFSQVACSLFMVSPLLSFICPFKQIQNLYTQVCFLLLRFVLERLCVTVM
How it was run: as §1

ETV2 = target: T10, ETV2 (Homo sapiens, UniProt O00321 1-342); conditions: protein: recombinant; tags: N-terminal GST; dsDNA, one strand shown
T10 sequence: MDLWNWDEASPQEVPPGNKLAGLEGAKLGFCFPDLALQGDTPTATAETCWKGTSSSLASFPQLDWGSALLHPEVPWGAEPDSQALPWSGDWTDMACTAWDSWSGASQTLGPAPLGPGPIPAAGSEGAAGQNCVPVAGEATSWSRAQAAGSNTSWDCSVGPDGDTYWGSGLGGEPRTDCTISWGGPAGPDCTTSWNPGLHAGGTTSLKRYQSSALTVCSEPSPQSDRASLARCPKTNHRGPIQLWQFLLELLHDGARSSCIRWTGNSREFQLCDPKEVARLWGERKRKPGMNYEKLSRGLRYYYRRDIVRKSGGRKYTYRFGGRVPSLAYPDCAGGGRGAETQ
How it was run: as §1

ELF3 = target: T11, ELF3 (Homo sapiens, UniProt P78545 1-371); conditions: protein: recombinant; tags: N-terminal GST; dsDNA, one strand shown
T11 sequence: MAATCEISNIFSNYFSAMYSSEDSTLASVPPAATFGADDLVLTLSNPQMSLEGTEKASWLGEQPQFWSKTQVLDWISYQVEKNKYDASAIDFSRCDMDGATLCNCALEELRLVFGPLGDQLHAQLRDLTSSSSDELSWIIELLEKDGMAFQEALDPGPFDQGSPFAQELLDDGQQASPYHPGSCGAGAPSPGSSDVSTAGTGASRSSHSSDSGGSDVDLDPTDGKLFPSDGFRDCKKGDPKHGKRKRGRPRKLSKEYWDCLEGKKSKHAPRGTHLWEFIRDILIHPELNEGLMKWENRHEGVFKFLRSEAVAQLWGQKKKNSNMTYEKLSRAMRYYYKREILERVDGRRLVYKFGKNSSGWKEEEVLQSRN
How it was run: as §1

CRX = CRX (Homo sapiens, UniProt O43186 1-299); conditions: protein: recombinant; tags: N-terminal GST; dsDNA, one strand shown
Sequence of CRX (O43186 whole entry): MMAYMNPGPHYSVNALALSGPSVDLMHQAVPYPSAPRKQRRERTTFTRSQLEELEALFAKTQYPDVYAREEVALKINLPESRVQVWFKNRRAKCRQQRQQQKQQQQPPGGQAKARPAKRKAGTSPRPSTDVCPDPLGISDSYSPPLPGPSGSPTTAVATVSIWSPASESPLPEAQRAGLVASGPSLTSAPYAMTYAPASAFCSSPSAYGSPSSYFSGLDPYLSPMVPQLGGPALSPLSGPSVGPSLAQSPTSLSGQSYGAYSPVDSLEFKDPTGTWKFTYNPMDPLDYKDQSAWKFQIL
How it was run: as §1

ETV1 = ETV1 (Homo sapiens, UniProt P50549 1-477); conditions: protein: recombinant; tags: N-terminal GST; dsDNA, one strand shown
Sequence of ETV1 (P50549 whole entry): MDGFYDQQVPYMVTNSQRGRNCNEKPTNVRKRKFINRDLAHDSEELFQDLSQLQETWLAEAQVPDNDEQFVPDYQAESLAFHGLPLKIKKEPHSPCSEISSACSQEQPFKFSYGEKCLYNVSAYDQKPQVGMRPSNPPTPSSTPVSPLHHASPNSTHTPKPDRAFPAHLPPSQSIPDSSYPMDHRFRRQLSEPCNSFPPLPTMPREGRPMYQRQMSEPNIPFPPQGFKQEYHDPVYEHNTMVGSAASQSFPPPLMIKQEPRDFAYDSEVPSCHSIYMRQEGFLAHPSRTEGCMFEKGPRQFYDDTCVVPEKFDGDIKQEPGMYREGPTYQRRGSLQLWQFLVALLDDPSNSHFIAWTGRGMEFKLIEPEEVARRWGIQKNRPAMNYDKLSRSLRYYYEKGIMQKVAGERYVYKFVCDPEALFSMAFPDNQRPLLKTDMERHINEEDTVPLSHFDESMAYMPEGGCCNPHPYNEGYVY
How it was run: as §1

TTGTAT
binding signal (FLI1): 1.52 fold enrichment (6-mer frequency, TF over GST control) | binding signal (ELK1): 1.33 fold enrichment (6-mer frequency, TF over GST control) | binding signal (GABPA): 1.29 fold enrichment (6-mer frequency, TF over GST control) | binding signal (ERG): 1.31 fold enrichment (6-mer frequency, TF over GST control) | binding signal (ELF1): 1.32 fold enrichment (6-mer frequency, TF over GST control) | binding signal (EHF): 1.37 fold enrichment (6-mer frequency, TF over GST control) | binding signal (SPI1): 1.11 fold enrichment (6-mer frequency, TF over GST control) | binding signal (SPIB): 1.38 fold enrichment (6-mer frequency, TF over GST control) | binding signal (ELK3): 1.4 fold enrichment (6-mer frequency, TF over GST control) | binding signal (FEV): 1.26 fold enrichment (6-mer frequency, TF over GST control) | binding signal (ETV5): 1.26 fold enrichment (6-mer frequency, TF over GST control) | binding signal (HSF1): 1.21 fold enrichment (6-mer frequency, TF over GST control) | binding signal (SPIC): 1.28 fold enrichment (6-mer frequency, TF over GST control) | binding signal (ELF4): 1.35 fold enrichment (6-mer frequency, TF over GST control) | binding signal (ELK4): 1.43 fold enrichment (6-mer frequency, TF over GST control) | binding signal (ETV2): 1.4 fold enrichment (6-mer frequency, TF over GST control) | binding signal (ELF3): 1.34 fold enrichment (6-mer frequency, TF over GST control) | binding signal (CRX): 1.42 fold enrichment (6-mer frequency, TF over GST control) | binding signal (ETV1): 1.3 fold enrichment (6-mer frequency, TF over GST control)
